According to PubChem BioAssay AID1159580 (chemical genetic matrix, 2015):
Several values for one entry are separate records, joined by “and”; a condition that tells them apart may be missing. Equal entries are not always repeated. Screen size: about 5,500 compounds; about 2,000 (36%) were called active. Another 18% or so got no clear call; they are omitted. No stated cut-off is given here; in the data, active means normalized growth mostly below about 0.91 (no sharp cut-off); inconclusive means no clear call, values can overlap the other calls; inactive means mostly above about 0.92. The list shows a part of the results.

Test: chemical genetic growth profiling, strain panel (AID 1159580);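 further: tested at 20 µM; growth read once vehicle control cultures reached saturation at 30 °C; 1 = growth at the plate median or of vehicle wells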
Settings: S. cerevisiae deletion strains, growth OD

Measured: normalized growth

COc1ccc(/C=C/c2cc(O)cc(O)c2)cc1
inactive: locus YAL021C, strain ccr4, stronger effect = lower value 0.984 | locus YAL026C, strain drs2, stronger effect = lower value 1.01 | locus YAL030W, strain snc1, stronger effect = lower value 1.01 | locus YBL061C, strain skt5, stronger effect = lower value 1.01 | locus YBR009C, strain hhf1, stronger effect = lower value 1 | locus YBR021W, strain FUR4, stronger effect = lower value 0.949 | locus YBR023C, strain chs3, stronger effect = lower value 1 | locus YBR171W, strain sec66, stronger effect = lower value 1.02 | locus YBR229C, strain ROT2, stronger effect = lower value 0.978 | locus YBR231C, strain swc5, stronger effect = lower value 1 | locus YBR279W, strain paf1, stronger effect = lower value 1 | locus YCL011C, strain gbp2, stronger effect = lower value 0.991 | locus YCL016C, strain dcc1, stronger effect = lower value 1 | locus YCL029C, strain bik1, stronger effect = lower value 0.931 | locus YCL061C, strain MRC1, stronger effect = lower value 0.999 | locus YCL069W, strain vba3, stronger effect = lower value 1.01 | locus YCR088W, strain abp1, stronger effect = lower value 1 | locus YDL005C, strain med2, stronger effect = lower value 1.01 | locus YDL035C, strain GPR1, stronger effect = lower value 0.868 | locus YDL040C, strain nat1, stronger effect = lower value 1.01 | locus YDL101C, strain DUN1, stronger effect = lower value 0.949 | locus YDL134C, strain PPH21, stronger effect = lower value 0.895 | locus YDL185W, strain tfp1, stronger effect = lower value 0.976 | locus YDR001C, strain nth1, stronger effect = lower value 1.01 | locus YDR069C, strain doa4, stronger effect = lower value 1.02 | locus YDR137W, strain rgp1, stronger effect = lower value 1.02 | locus YDR159W, strain sac3, stronger effect = lower value 1.01 | locus YDR162C, strain NBP2, stronger effect = lower value 0.866 | locus YDR195W, strain ref2 1.06 | locus YDR297W, strain sur2, stronger effect = lower value 1 | locus YDR318W, strain mcm21, stronger effect = lower value 0.919 | locus YDR334W, strain swr1, stronger effect = lower value 1.02 | locus YDR335W, strain msn5, stronger effect = lower value 0.999 | locus YDR388W, stronger effect = lower value 0.962 | locus YDR392W, strain spt3, stronger effect = lower value 0.982 | locus YEL003W, strain gim4, stronger effect = lower value 1.01 | locus YEL037C, strain rad23, stronger effect = lower value 1.01 | locus YEL061C, strain CIN8 (second series), stronger effect = lower value 1.01 | locus YER015W, strain faa2, stronger effect = lower value 0.998 | locus YER016W, strain bim1, stronger effect = lower value 1.01 | locus YER110C, stronger effect = lower value 0.956 | locus YER111C, strain swi4, stronger effect = lower value 1.01 | locus YER155C, strain BEM2 (second series), stronger effect = lower value 1 | locus YER155C, strain BEM2, stronger effect = lower value 0.945 | locus YFR010W, strain ubp6, stronger effect = lower value 1.01 | locus YGL078C, strain dbp3, stronger effect = lower value 0.946 | locus YGL167C, strain pmr1, stronger effect = lower value 1.01 | locus YGL173C, strain kem1, stronger effect = lower value 1.02 | locus YGL227W, strain vid30, stronger effect = lower value 1.01 | locus YGL240W, strain doc1, stronger effect = lower value 1 | locus YGL248W, strain PDE1, stronger effect = lower value 0.907 | locus YGL253W, strain hxk2, stronger effect = lower value 1.01 | locus YHR013C, strain ard1, stronger effect = lower value 1 | locus YHR027C, strain rpn1, stronger effect = lower value 0.998 | locus YHR079C, strain IRE1 (second series), stronger effect = lower value 0.974 | locus YHR079C, strain IRE1, stronger effect = lower value 1.01 | locus YHR094C, strain hxt1, stronger effect = lower value 0.96 | locus YHR142W, strain chs7, stronger effect = lower value 0.99 | locus YIL073C, strain SPO22, stronger effect = lower value 0.896 | locus YIL125W, strain kgd1, stronger effect = lower value 0.955 | locus YIR030C, strain dcg1, stronger effect = lower value 0.957 | locus YJL092W, strain hpr5, stronger effect = lower value 1.01 | locus YJL095W, strain BCK1 (second series), stronger effect = lower value 1.01 | locus YJL115W, strain asf1, stronger effect = lower value 1.01 | locus YJL129C, strain trk1, stronger effect = lower value 0.986 | locus YJL134W, strain LCB3, stronger effect = lower value 0.983 | locus YJL154C, strain vps35, stronger effect = lower value 1.01 | locus YJL164C, strain tpk1, stronger effect = lower value 0.986 | locus YJL166W, strain qcr8, stronger effect = lower value 1 | locus YJL168C, strain set2, stronger effect = lower value 0.969 | locus YJL187C, strain SWE1 (second series), stronger effect = lower value 0.89 | locus YJL187C, strain SWE1, stronger effect = lower value 0.997 | locus YJR066W, strain TOR1, stronger effect = lower value 0.995 | locus YKL068W, stronger effect = lower value 0.982 | locus YKL085W, strain MDH1 (second series), stronger effect = lower value 0.946 | locus YKL085W, strain MDH1, stronger effect = lower value 0.946 | locus YKL160W, strain elf1, stronger effect = lower value 0.996 | locus YKR026C, strain gcn3, stronger effect = lower value 1 | locus YKR091W, strain srl3, stronger effect = lower value 1 | locus YLL001W, strain dnm1, stronger effect = lower value 0.997 | locus YLL026W, stronger effect = lower value 1.01 | locus YLL041C, strain sdh2, stronger effect = lower value 1.01 | locus YLR027C, strain aat2, stronger effect = lower value 1 | locus YLR039C, strain RIC1, stronger effect = lower value 0.815 | locus YLR058C, strain SHM2, stronger effect = lower value 0.931 | locus YLR102C, strain apc9, stronger effect = lower value 0.966 | locus YLR113W, strain HOG1, stronger effect = lower value 0.966 | locus YLR221C, strain rsa3, stronger effect = lower value 0.999 | locus YLR258W, strain gsy2, stronger effect = lower value 0.996 | locus YLR262C, strain YPT6 (second series), stronger effect = lower value 0.991 | locus YLR262C, strain YPT6, stronger effect = lower value 0.686 | locus YLR320W, strain mms22, stronger effect = lower value 0.991 | locus YLR342W, strain FKS1, stronger effect = lower value 1 | locus YLR357W, strain rsc2, stronger effect = lower value 0.95 | locus YLR370C, strain arc18, stronger effect = lower value 1.01 | locus YLR384C, strain iki3, stronger effect = lower value 1.01 | locus YML016C, strain PPZ1, stronger effect = lower value 0.964 | locus YML120C, strain ndi1, stronger effect = lower value 0.997 | locus YML124C, strain tub3, stronger effect = lower value 0.972 | locus YMR058W, strain fet3, stronger effect = lower value 1 | locus YMR078C, strain ctf18, stronger effect = lower value 0.967 | locus YMR125W, strain sto1, stronger effect = lower value 1.01 | locus YMR129W, stronger effect = lower value 1.01 | locus YMR205C, strain PFK2, stronger effect = lower value 0.995 | locus YMR231W, strain pep5, stronger effect = lower value 0.992 | locus YMR307W, strain GAS1, stronger effect = lower value 0.663 | locus YNL067W, strain RPL9B, stronger effect = lower value 0.908 | locus YNL071W, strain lat1, stronger effect = lower value 1 | locus YNL153C, strain GIM3, stronger effect = lower value 0.931 | locus YNL183C, strain NPR1, stronger effect = lower value 0.977 | locus YNL209W, strain ssb2, stronger effect = lower value 1.01 | locus YNL248C, strain rpa49, stronger effect = lower value 0.999 | locus YNL250W, strain rad50, stronger effect = lower value 0.961 | locus YNL271C, strain bni1, stronger effect = lower value 0.945 | locus YNL298W, strain CLA4, stronger effect = lower value 0.928 | locus YNL322C, strain KRE1 (second series), stronger effect = lower value 1.01 | locus YNL322C, strain KRE1, stronger effect = lower value 0.945 | locus YNR049C, strain mso1, stronger effect = lower value 1.02 | locus YOL012C, strain htz1 0.771 | locus YOR001W, strain rrp6, stronger effect = lower value 1 | locus YOR061W, strain CKA2, stronger effect = lower value 0.941 | locus YOR069W, strain VPS5, stronger effect = lower value 0.927 | locus YOR070C, strain gyp1, stronger effect = lower value 1 | locus YOR080W, strain dia2, stronger effect = lower value 1 | locus YOR083W, strain WHI5, stronger effect = lower value 0.994 | locus YOR106W, strain vam3, stronger effect = lower value 0.956 | locus YOR136W, strain idh2, stronger effect = lower value 0.936 | locus YOR231W, strain MKK1, stronger effect = lower value 0.991 | locus YOR265W, strain rbl2, stronger effect = lower value 1.02 | locus YOR270C, strain vph1, stronger effect = lower value 0.998 | locus YOR290C, strain snf2, stronger effect = lower value 0.995 | locus YOR316C, strain cot1, stronger effect = lower value 0.961 | locus YPL051W, strain arl3, stronger effect = lower value 0.973 | locus YPL078C, strain atp4, stronger effect = lower value 0.998 | locus YPL106C, strain sse1, stronger effect = lower value 0.996 | locus YPL240C, strain hsp82, stronger effect = lower value 1.01 | locus YPL241C, strain CIN2, stronger effect = lower value 0.973 | locus YPL256C, strain CLN2, stronger effect = lower value 1.05 | locus YPR119W, strain clb2, stronger effect = lower value 0.964 | locus YPR141C, strain kar3, stronger effect = lower value 0.977 | locus YPR167C, strain met16, stronger effect = lower value 0.969
active: locus YDL074C, strain BRE1, stronger effect = lower value 0.725 | locus YDL192W, strain arf1, stronger effect = lower value 0.729 | locus YDR101C, strain arx1, stronger effect = lower value 0.878 | locus YDR502C, strain sam2, stronger effect = lower value 0.846 | locus YEL061C, strain CIN8, stronger effect = lower value 0.864 | locus YER167W, strain BCK2, stronger effect = lower value 0.872 | locus YGL086W, strain mad1, stronger effect = lower value 0.854 | locus YGR078C, strain PAC10, stronger effect = lower value 0.803 | locus YGR135W, strain pre9, stronger effect = lower value 0.86 | locus YGR252W, strain gcn5, stronger effect = lower value 0.687 | locus YHR129C, strain ARP1, stronger effect = lower value 0.857 | locus YHR200W, strain rpn10, stronger effect = lower value 0.879 | locus YIL066C, strain RNR3, stronger effect = lower value 0.841 | locus YJR043C, strain POL32, stronger effect = lower value 0.788 | locus YKL009W, strain mrt4, stronger effect = lower value 0.87 | locus YKR001C, strain vps1, stronger effect = lower value 0.608 | locus YLR268W, strain sec22, stronger effect = lower value 0.872 | locus YLR330W, strain CHS5, stronger effect = lower value 0.84 | locus YLR342W, strain FKS1 (second series), stronger effect = lower value 0.785 | locus YLR371W, strain rom2, stronger effect = lower value 0.793 | locus YLR418C, strain cdc73, stronger effect = lower value 0.583 | locus YML032C, strain rad52, stronger effect = lower value 0.886 | locus YMR223W, strain ubp8, stronger effect = lower value 0.89 | locus YMR263W, strain SAP30, stronger effect = lower value 0.883 | locus YNL233W, strain BNI4, stronger effect = lower value 0.823 | locus YNL307C, strain MCK1, stronger effect = lower value 0.857 | locus YNR052C, strain pop2, stronger effect = lower value 0.914 | locus YOL147C, strain pex11, stronger effect = lower value 0.868 | locus YOR144C, strain elg1, stronger effect = lower value 0.932 | locus YOR184W, strain ser1, stronger effect = lower value 0.623 | locus YPR163C, strain tif3, stronger effect = lower value 0.842 | strain wtn01, stronger effect = lower value 0.838
0.709 (active) and 0.967 (inactive): locus YJL095W, strain BCK1, stronger effect = lower value
0.863 (active) and 1.04 (inactive): locus YHR030C, strain SLT2, stronger effect = lower value
